Screens as filed in PubChem BioAssay.
Bcl-xL primary – blocks human Bcl-xL binding to Bim BH3 peptide; Q07817; GST-Bcl-xL / FITC-Bim BH3 peptide fluorescence polarization; inhibition, % at 10.9 µM; 0.7% of 320,000 active; AID 2129;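 active = inhibition above the mean of all tested compounds plus 3 SD, cutoff set per campaign, cut at about 30% in these data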;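 note: inhibitors lower millipolarization by displacing the labeled peptide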
Target sequence (Q07817 whole entry, looked up): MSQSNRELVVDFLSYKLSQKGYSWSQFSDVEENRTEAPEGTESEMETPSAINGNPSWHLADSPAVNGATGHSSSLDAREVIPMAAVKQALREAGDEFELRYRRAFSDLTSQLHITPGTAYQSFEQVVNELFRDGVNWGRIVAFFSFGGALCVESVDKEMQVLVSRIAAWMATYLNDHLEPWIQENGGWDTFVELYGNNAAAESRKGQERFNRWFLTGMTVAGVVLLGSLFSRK
Bim-Bcl-XL – inhibitors of Bim-Bcl-XL interaction, human | Q07817 | Bim peptide-Bcl-XL binding, bead flow cytometry, fluorescence | inhibition, % at 10 µM | 0.04% of 190,000 active
Bim-Bcl-W – inhibitors of Bim-Bcl-W interaction, human. bead-based flow cytometry, Bim peptide-Bcl-W binding. Q92843. AID 952. 0.02% of 190,000 active. inhibition, % at 10 µM;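 note: higher means less fluorescent Bim peptide bound to Bcl-W beads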
Bcl-B Bim block – human Bim-Bcl-B interaction inhibition. Q9HD36. bead-based flow cytometry, Bim peptide-Bcl-B binding. inhibition, % at 10 µM. 0.073% of 190,000 active. AID 951
Target sequence (Q9HD36 whole entry, looked up): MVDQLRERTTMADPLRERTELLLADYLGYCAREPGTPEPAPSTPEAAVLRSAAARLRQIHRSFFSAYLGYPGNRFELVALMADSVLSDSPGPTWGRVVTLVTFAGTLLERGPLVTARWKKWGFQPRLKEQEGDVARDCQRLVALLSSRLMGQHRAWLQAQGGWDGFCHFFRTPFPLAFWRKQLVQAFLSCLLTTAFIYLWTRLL
Bcl-2 Bim block – disrupts Bim peptide binding to human Bcl-2 | 0.06% of 190,000 active | Bead-based flow cytometry, Bim peptide-Bcl-2 binding | P10415 | inhibition, % at 10 µM; in the data active = inhibition above about 40%
Bim-Bfl-1 – inhibitors of Bim-Bfl-1 interaction, human; 0.12% of 190,000 active; Q16548; inhibition, % at 10 µM; AID 1008; Bead-based flow cytometry, Bim-Bfl-1 binding inhibition
Numbers stand for hits; . = inactive; / = no result shown; + = active, no number. Sampled rows, rich in hits. Any-hit rate of the full collection: about 0.81%. Cut-off read from the data, not from the text of the source, unless noted: active = inhibition above about 40%.

SMILES	Bcl-xL primary	Bim-Bcl-XL	Bim-Bcl-W	Bcl-B Bim block	Bcl-2 Bim block	Bim-Bfl-1
CCOC(=O)c1cc2c(=O)n3cccc(C)c3nc2n(CCCOC)c1=NC(=O)c1cccnc1	.	.	.	.	.	.
O=C(c1cc2sccc2n1Cc1ccc(F)cc1)N1CCN(c2nc3ccccc3s2)CC1	78.5	.	.	.	.	.
COC(=O)C1=C(C(=O)OC)C(c2ccccc2O)c2sc(=O)[nH]c2S1 (configuration not stated)	33.4	.	.	.	.	.
CN(C)S(=O)(=O)c1cccc(NC(=O)CCc2c[nH]c3ccccc23)c1	.	.	.	.	.	.
Cc1oc2cc(O)ccc2c(=O)c1-c1ccccc1	.	.	.	.	.	.
CCOC(=O)C1=C(COC(=O)c2ccc3ccccc3c2O)NC(=O)NC1C (configuration not stated)	61.4	/	/	/	/	/
CN1C2C=C3C(C#N)=C(N)C(C#N)(C#N)[C@H](c4c(F)cccc4F)[C@H]3C1CC2 (some centres not stated)	.	.	.	.	.	.
Cc1ccc(NC(=O)CCc2nnc3ccc(NCc4ccco4)nn23)cc1	.	/	/	/	/	/
CC1N(C)c2cccc3cccc(c23)N1C	.	.	.	.	.	43
COc1ccccc1N1CCN(S(=O)(=O)c2cn(C)c(=O)n(C)c2=O)CC1	47	.	.	.	.	.
Cc1ccccc1OC1C(=O)N(CC2CCCO2)C1c1ccc2c(c1)OCO2 (configuration not stated)	100	.	.	.	.	.
Cn1cc(S(=O)(=O)N2CCN(c3ccccc3F)CC2)c(=O)n(C)c1=O	.	.	.	.	.	.
CCC(C)N1C(=O)CN(C2CCCCCC2)C(=O)C1c1ccccc1F (configuration not stated)	.	.	.	.	.	.
CC(C)(C)OC(=O)NCCCC1=CC2=CC(=O)C(C)(O)C(=O)C2=CO1 (configuration not stated)	34	/	/	/	/	/
O=C(Nc1cccc(Cl)c1)Nc1ccc(Cl)cn1	.	.	.	72	77	51
COCCN1C(=O)N(c2cccc(C)c2)C(=O)C1CC(=O)Nc1ccc(OC)cc1 (configuration not stated)	.	/	/	/	/	/
CCN(Cc1ccccc1)S(=O)(=O)c1c(C)[nH]c(C)c1C(=O)N1CCCC1	.	/	/	/	/	/
COc1cccc2c1C(=O)c1c(O)c3c(c(O)c1C2=O)C[C@](O)(C(C)=O)C[C@H]3O[C@@H]1C[C@@H](N)[C@@H](O)[C@@H](C)O1	+	/	/	/	/	/
CCc1ccc(C2C(C#N)=C(N)C(C#N)(C#N)C3=CCC(C(C)(C)C)CC32)cc1 (configuration not stated)	41	.	.	.	.	.
COc1ccc(/C=N/N=C2/CC(C)(C)Cc3n[nH]c(=O)cc32)cc1	138	.	.	.	.	.
C#CCOCCOCCOCCNc1nc(N2CCN(C(=O)[C@H]([C@@H](C)CC)n3cc([C@@H](N)CC(C)C)nn3)CC2)nc(N2CCN(C(=O)[C@H](Cc3cc4ccccc4[nH]3)n3cc([C@@H](N)Cc4ccc(O)cc4)nn3)CC2)n1	.	.	.	71	80	57
CC(C)(C)OC(=O)NCCCC1=CC2=CC(=O)C(C)(OC(=O)c3ccc(Cl)nc3)C(=O)C2=CO1 (configuration not stated)	80	/	/	/	/	/
Oc1ccc(-c2nc3ccccc3s2)c(O)c1	.	/	/	/	/	/
COc1ccc(CNC(=O)C(C#N)c2nc3ccccc3nc2N2CCCC2)cc1 (configuration not stated)	46	.	.	.	.	.
COc1ncnc2c1NC1=C(S2)C(=NCCC(=O)O)CC(C)(C)C1	144	.	.	.	.	.
SMILES	Bcl-xL primary	Bim-Bcl-XL	Bim-Bcl-W	Bcl-B Bim block	Bcl-2 Bim block	Bim-Bfl-1
COc1ccc(NS(=O)(=O)c2ccc(Cl)s2)cn1	72	/	/	/	/	/
COc1cc(-n2cnnn2)ccc1S(=O)(=O)N1CCOCC1	31.9	.	.	.	.	.
COCCN=c1scc(-c2ccco2)n1/N=C/c1ccc(O)c(O)c1O	.	.	.	.	.	41
O=C(O)c1cnc2ccccc2n1	.	.	.	.	.	.
C#CCOCCOCCOCCNc1nc(N2CCN(C(=O)[C@H]([C@@H](C)CC)n3cc([C@@H](N)Cc4ccc(O)cc4)nn3)CC2)nc(N2CCN(C(=O)[C@H](Cc3cc4ccccc4[nH]3)n3cc([C@@H](N)CC(C)C)nn3)CC2)n1	.	/	/	/	/	/
CC(=O)C1=C(C)OC(N)=C(C#N)C1c1ccco1 (configuration not stated)	60	.	.	.	.	.
CC1=CC(=O)c2c(O)ccc(O)c2C1=O	88	.	45	.	.	66
CC(=O)c1ccccc1NC(=O)COC(=O)Cc1cccc(C(F)(F)F)c1	.	/	/	/	/	/
CCN(CC(=O)Nc1ccccc1C(F)(F)F)C(=O)CCOc1ccc(C)cc1	.	/	/	/	/	/
C/C(CC(=O)Nc1ccc(Cl)c(Cl)c1)=N\NC(=O)C(=O)N1CCCCC1	.	.	.	.	.	.
O=C(COc1ccccc1)Nc1ccc2c(c1)Cc1cc(NC(=O)COc3ccccc3)ccc1-2	.	103	110	107	104	91
Cc1ccc(NC(=O)/C(=C\c2ccc([N+](=O)[O-])cc2)NC(=O)c2ccccc2)cc1	.	.	.	.	.	.
CCOc1cc(/C=N/n2c(C)nnc2C)ccc1O	.	/	/	/	/	/
CCn1c(CSc2nnc(-c3cccnc3)n2-c2ccccc2C)nc2cc(C(=O)O)ccc21	30	.	.	.	.	.
COc1ccc(N(Cc2cc(=O)[nH]c3ccccc23)C(=O)C(C)C)cc1	.	/	/	/	/	/
O=C(N=c1ccn(-c2nc3ccccc3nc2NS(=O)(=O)c2ccc(Cl)cc2)cc1)c1cccs1	48	/	/	/	/	/
O=C(CSc1cc(Cl)ccc1Cl)Nc1ccc(N2CCOCC2)cc1	.	/	/	/	/	/
COc1ccccc1NC(=O)Cn1cncc1-c1ccc([N+](=O)[O-])cc1	.	.	.	.	.	.
Nc1ncc(-c2ccccc2)c(-c2ccc(O)cc2O)n1	50	/	/	/	/	/
CNc1c(N)n(Cc2ccccc2)c(=O)[nH]c1=O	37	.	.	.	.	.
O=C(N/N=C\c1ccc([N+](=O)[O-])o1)c1cncc(Br)c1	.	/	/	/	/	/
CCNc1ccc2noc3c2c1C(=O)c1ccccc1-3	175	.	.	.	.	.
CC1CN(CCCCOc2ccc(Cl)c3ccccc23)CC(C)O1 (configuration not stated)	.	/	/	/	/	/
c1coc(-c2nnc(-c3ccco3)nn2)c1	43	/	/	/	/	/
c1ccc2c(c1)nc(N1CCOCC1)c1nnnn12	43	.	.	.	.	.
O=C(Nc1ccc(O)c(-c2nc3ccccc3s2)c1)c1cccs1	.	.	.	.	.	.
O=C1c2ccccc2C(=O)c2c1cccc2N1CCCC1	.	.	.	.	.	.
CN1C2C=C3C(C#N)=C(N)C(C#N)(C#N)[C@@H](c4cccc(F)c4)[C@@H]3C1CC2 (some centres not stated)	31	.	.	.	.	.
Nc1nc2nonc2nc1N1CCCCC1	34	.	.	.	.	.
